What was measured:
Test in all cases: relative growth (AUC of 72 h growth curve relative to DMSO control, dAUC) (ratio); higher = more growth (less inhibition), active = hit call of the paper
Conditions in all cases: 20 µM;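 active = growth AUC significantly below the DMSO wells by Dunnett test; inactive = the rest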
Community 7 = test system: Community 7
Method in brief: (§1)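 Growth was followed as A600, read hourly for 72 h on a plate reader after brief shaking. Isolates from Icelandic stream sediments and Silwood Park soil, and whole sediment communities, were first grown to carrying capacity in Luria–Bertani medium and then diluted 1:100 into 96-well plates with each chemical at 20 µM (1% DMSO). Relative growth (dAUC) is the spline-integrated area under the curve scaled to the mean of the DMSO controls, and the values are averages of three biological replicates.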

Community 8 = test system: Community 8
Method in brief: as §1

Community 9 = test system: Community 9
Method in brief: as §1

[1] = test system: Flavobacterium 1 (Flavobacterium glaciei)
Method in brief: as §1

[2] = test system: Flavobacterium 2 (Flavobacterium succinicans)
Method in brief: as §1

[3] = test system: Hymenobacter 1 (Hymenobacter glaciei)
Method in brief: as §1

[4] = test system: Microbacterium 1 (Microbacterium arborescens)
Method in brief: as §1

[5] = test system: Neobacillus 1 (Neobacillus soli)
Method in brief: as §1

[6] = test system: Oryzobacter 1 (Oryzobacter terrae)
Method in brief: as §1

[7] = test system: Paenibacillus 1 (Paenibacillus castaneae)
Method in brief: as §1

Measured: relative growth

CNC(=O)c1cc(Cl)cc(C)c1NC(=O)c1cc(Br)nn1-c1ncccc1Cl
inactive: Community 7 1.02 | Community 8 1.04 | Community 9 1.09 | [1] 1 | [2] 1.03 | [3] 1.13 | [4] 0.975 | [5] 1.04 | [6] 0.99 | [7] 1.09

CCC(C)c1ccccc1OC(=O)NC (stereo not given)
inactive: Community 7 1.02 | Community 8 1.05 | Community 9 1.07 | [1] 1.11 | [2] 1.02 | [3] 0.856 | [4] 1.04 | [5] 1.06 | [6] 0.993 | [7] 1

CC1(C)C(C(=O)OC(C#N)c2cccc(Oc3ccccc3)c2)C1(C)C (stereo not given)
inactive: Community 7 1.09 | Community 8 1.02 | Community 9 1.05 | [1] 0.939 | [2] 0.946 | [3] 1.02 | [4] 1.03 | [5] 0.932 | [6] 1.14 | [7] 0.918

CNC(=O)c1cc(C#N)cc(C)c1NC(=O)c1cc(Br)nn1-c1ncccc1Cl
inactive: Community 7 1.05 | Community 8 0.986 | Community 9 1.02 | [1] 1.02 | [2] 0.975 | [3] 0.978 | [4] 0.993 | [5] 0.957 | [6] 1.06 | [7] 0.915

CNC(=O)CSP(=S)(OC)OC
inactive: Community 7 1.12 | Community 8 0.999 | Community 9 0.921 | [1] 1.06 | [2] 0.966 | [3] 0.971 | [4] 1 | [5] 0.948 | [6] 1.07 | [7] 0.975

N#CCNC(=O)c1cnccc1C(F)(F)F
inactive: Community 7 1.01 | Community 8 0.986 | Community 9 0.902 | [1] 0.973 | [2] 0.944 | [3] 0.973 | [4] 1.01 | [5] 0.935 | [6] 1.09 | [7] 0.935

CC(C)N(C(=O)COc1nnc(C(F)(F)F)s1)c1ccc(F)cc1
inactive: Community 7 1.13 | Community 8 1.02 | Community 9 0.986 | [1] 1.01 | [2] 0.927 | [3] 0.849 | [4] 1.04 | [5] 0.965 | [6] 1.16 | [7] 0.899

N#Cc1nn(-c2c(Cl)cc(C(F)(F)F)cc2Cl)c(N)c1[S+]([O-])C(F)(F)F (stereo not given)
inactive: Community 7 0.995 | Community 8 1.05 | Community 9 1.04 | [1] 0.977 | [2] 1.01 | [3] 1.05 | [4] 1 | [5] 0.993 | [6] 0.998 | [7] 1.02

Clc1ccc(C(c2ccc(Cl)cc2)C(Cl)(Cl)Cl)cc1
inactive: Community 7 1.11 | Community 8 0.997 | Community 9 1.03 | [1] 0.767 | [2] 0.979 | [3] 0.976 | [4] 0.973 | [5] 1.1 | [6] 1.06 | [7] 0.913

CCc1nn(C)c(C(=O)NCc2ccc(Oc3ccc(C)cc3)cc2)c1Cl
inactive: Community 7 1.02 | Community 8 1.03 | Community 9 0.885 | [1] 1 | [2] 1.04 | [3] 0.992 | [4] 1.02 | [5] 1.05 | [6] 0.988 | [7] 1

Cc1cc(C(C#N)c2ccc(Cl)cc2)c(Cl)cc1NC(=O)c1cc(I)cc(I)c1O (stereo not given)
inactive: Community 7 0.817 | Community 8 0.725 | [4] 0.99
active: Community 9 0.394 | [1] 0.0126 | [2] 0.794 | [3] 0.00496 | [5] 0.729 | [6] 0.00516 | [7] 0.325

COc1ccc(-c2ccccc2)cc1NNC(=O)OC(C)C
inactive: Community 7 0.932 | Community 8 0.986 | Community 9 0.868 | [1] 0.888 | [2] 0.898 | [3] 0.987 | [4] 1.06 | [5] 0.89 | [6] 1.02 | [7] 0.873

COP(=O)(NC(C)=O)SC (stereo not given)
inactive: Community 7 0.831 | Community 8 0.99 | Community 9 1.03 | [1] 1.06 | [2] 0.982 | [3] 1 | [4] 1.01 | [5] 1.01 | [6] 1.04 | [7] 0.959

CCN(CC)c1nc(C)cc(OP(=S)(OC)OC)n1
inactive: Community 7 0.988 | Community 8 1.04 | Community 9 1.04 | [1] 1.05 | [2] 0.995 | [3] 1 | [4] 1.03 | [5] 1.03 | [6] 1.06 | [7] 1.02

C[N+](C)(C)CCCl
inactive: Community 7 0.749 | Community 8 0.988 | Community 9 1.01 | [1] 1.09 | [2] 0.996 | [3] 0.977 | [4] 0.994 | [5] 0.993 | [6] 1.05 | [7] 0.97

Cc1cc(C)nc(Nc2ccccc2)n1
inactive: Community 7 1.09 | Community 8 1.03 | Community 9 1.03 | [1] 1.01 | [2] 0.983 | [3] 1.1 | [4] 1.03 | [5] 0.999 | [6] 0.978 | [7] 0.762

CN(C)C(CSS(=O)(=O)O)CSS(=O)(=O)O
inactive: Community 7 1 | Community 8 1.02 | Community 9 0.942 | [1] 1.09 | [2] 1 | [3] 1.07 | [4] 1.06 | [5] 1 | [6] 1.13 | [7] 0.935

CC1(C)C(C=C(Cl)Cl)C1C(=O)OC(C#N)c1ccc(F)c(Oc2ccccc2)c1 (stereo not given)
inactive: Community 7 0.868 | Community 8 1.06 | Community 9 0.995 | [1] 1.02 | [2] 0.998 | [3] 1.03 | [4] 1.04 | [5] 0.981 | [6] 1.14 | [7] 0.826

COC(=O)N(C(=O)N1CO[C@@]2(C(=O)OC)Cc3cc(Cl)ccc3C2=N1)c1ccc(OC(F)(F)F)cc1
inactive: Community 7 1.01 | Community 8 1.02 | Community 9 1.01 | [1] 1.1 | [2] 0.979 | [3] 1.05 | [4] 1.04 | [5] 1.03 | [6] 1.09 | [7] 0.948

COc1cc(OC)nc(NC(=O)NS(=O)(=O)c2ncccc2C(=O)N(C)C)n1
inactive: Community 7 1.02 | Community 8 1.07 | Community 9 1.08 | [1] 1.12 | [2] 1.08 | [3] 1.16 | [4] 1.04 | [5] 1.1 | [6] 0.98 | [7] 1.08

COP(=O)(OC)OC=C(Cl)Cl
inactive: Community 7 1.09 | Community 8 0.997 | Community 9 0.964 | [1] 1.01 | [2] 0.965 | [3] 0.909 | [4] 0.975 | [5] 0.893 | [6] 0.94 | [7] 0.984

COC(=O)Nc1nc2ccccc2[nH]1
inactive: Community 7 0.965 | Community 8 0.959 | Community 9 1.04 | [1] 1.13 | [2] 1 | [3] 1.01 | [4] 0.974 | [5] 1.13 | [6] 1.07 | [7] 0.946

CCOc1cc(Oc2ccc(C(F)(F)F)cc2Cl)ccc1[N+](=O)[O-]
active: [7] 0.735
inactive: Community 7 0.968 | Community 8 1.04 | Community 9 0.975 | [1] 1.05 | [2] 0.971 | [3] 1.03 | [4] 1.07 | [5] 1.01 | [6] 1.03

Cc1cc(C)c(C2=C(OC(=O)CC(C)(C)C)C3(CCCC3)OC2=O)c(C)c1
inactive: Community 7 0.932 | Community 8 1.08 | Community 9 1.03 | [2] 0.981 | [3] 0.896 | [4] 1.02 | [5] 1.01 | [6] 1.16 | [7] 0.994
active: [1] 0.346

COP(=S)(OC)Oc1ccc(SC)c(C)c1
inactive: Community 7 0.973 | Community 8 1 | Community 9 1.02 | [1] 0.934 | [2] 0.998 | [3] 1.01 | [4] 0.99 | [5] 0.955 | [6] 1.02 | [7] 1.02

O=C1c2ccccc2C(=O)N1SC(Cl)(Cl)Cl
inactive: Community 7 0.943 | Community 8 0.913 | Community 9 1.01 | [1] 1.05 | [2] 0.983 | [3] 1.11 | [4] 1.02 | [5] 1.07 | [6] 0.988 | [7] 1.02

C[C@@H]1[C@@H](c2ccc(Cl)cc2)SC(=O)N1C(=O)NC1CCCCC1
inactive: Community 7 1.05 | Community 8 1.05 | Community 9 1.05 | [1] 0.937 | [2] 1.02 | [3] 1.12 | [4] 1.04 | [5] 1.06 | [6] 0.912 | [7] 1.02

CCCN(CCC)C(=O)SCc1ccccc1
inactive: Community 7 1.01 | Community 8 1.08 | Community 9 1.03 | [1] 0.979 | [2] 0.952 | [3] 1.15 | [4] 1.05 | [5] 1.02 | [6] 1.08 | [7] 1.01

CNC(=O)/C=C(\C)OP(=O)(OC)OC
inactive: Community 7 1.14 | Community 8 0.954 | Community 9 0.956 | [1] 0.897 | [2] 0.954 | [3] 0.933 | [4] 0.986 | [5] 0.937 | [6] 1.11 | [7] 0.944

Reference: the supplement of paper PMC12067926
